# Measurements: PubChem BioAssay (EPA / NIEHS)
# Calls of active or inactive are those of the source. Rule for the calls: active = hit-call score of the fitted dose curve at least 0.9, where 1 is the maximum; inactive = score below 0.9.
# How the values were obtained:
# [1] = biological target: CCAAT/enhancer-binding protein beta (Homo sapiens) (UniProt P17676); test: ATG_C_EBP_CIS: Attagene CIS-FACTORIAL HepG2 Assay for human CCAAT/Enhancer Binding Protein (C/EBP) beta (AID 2282927); conditions: HepG2 Attagene cis-factorial transcription factor reporter; actives raise or lower the signal
# Procedure, shortened: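 Chemical-treated HepG2 cells (24 h) bearing cis-regulated reporter constructs were processed for total RNA, then reverse transcription, PCR amplification, fluorescent primer extension and fragment analysis; gain- and loss-of-signal were fitted against DMSO.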
# [2] = ATG_CMV_CIS: Attagene CIS-FACTORIAL HepG2 Assay for human CMV (Internal Marker) (AID 2282928); conditions: HepG2 CMV promoter reporter, transcription factor profiling; actives raise or lower the signal;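 note: endpoint acts as a background internal control marker rather than a target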
# Procedure, shortened: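 Fluorescence intensity of RT-PCR-derived reporter fragments, resolved by capillary electrophoresis, gives the signal. HepG2 liver cells bearing transfected cis-element reporters were treated 24 h; activity in either direction was fit relative to DMSO-treated controls.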
# [3] = ATG_AP_1_CIS: Attagene CIS-FACTORIAL HepG2 Assay for human Activator Protein 1 (AP-1) (AID 2282931); conditions: HepG2 Attagene cis-factorial AP-1 reporter mRNA; actives raise or lower the signal
# Procedure, shortened: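 HepG2 cells transiently transfected with cis-element-driven reporter transcription units, dosed for 24 hours. Reporter mRNA measured by RT-PCR, 6-FAM labelling, HpaI digestion and capillary electrophoresis. Bidirectional fitting against DMSO baseline.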
# [4] = ATG_AP_2_CIS: Attagene CIS-FACTORIAL HepG2 Assay for human Activator Protein 2 (AP-2) (AID 2282932); conditions: HepG2 AP-2 cis-reporter, Attagene transcription factor profiling; actives raise or lower the signal
# Procedure, shortened: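 Cells (HepG2) transfected with promoter-driven reporter constructs, treated 24 h. Total RNA reverse-transcribed, reporter cDNA PCR-amplified, FAM-labelled by primer extension, digested, resolved by capillary electrophoresis. Activity fitted both directions versus DMSO.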
# [5] = ATG_BRE_CIS: Attagene CIS-FACTORIAL HepG2 Assay for human Bone Morphogenetic Protein (BMP) Response Element (BRE) (AID 2282933); conditions: HepG2 BMP response element reporter, Attagene transcription factor profiling; actives raise or lower the signal
# Procedure, shortened: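 Endogenous transcription factor activity at a BMP response element was monitored in transfected HepG2 cells 24 h after dosing. Fluorescent RT-PCR products were resolved by capillary electrophoresis, and activity was fitted in both directions versus DMSO.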
# [6] = ATG_E_Box_CIS: Attagene CIS-FACTORIAL HepG2 Assay for human Enhancer Box (E-box) (AID 2282936); conditions: HepG2 E-box cis-reporter transcription, actives raise or lower the signal
# Procedure, shortened: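 Endogenous transcription factor activity was sensed in human HepG2 liver cells through transfected cis-promoter reporter units. After 24 h of dosing, total RNA was reverse-transcribed and reporter cDNA resolved by capillary electrophoresis.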
# [7] = ATG_M_61_CIS: Attagene CIS-FACTORIAL HepG2 Assay for M61 Transcription Factor (Internal Marker) (AID 2282937); conditions: HepG2 Attagene CIS-FACTORIAL M61 internal marker reporter; actives raise or lower the signal
# Procedure, shortened: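 HepG2 cells transiently transfected with multiplexed cis-promoter reporter units reporting endogenous transcription factor activity, measured 24 h after dosing. Reporter mRNA quantified by RT-PCR and capillary electrophoresis; bidirectional fit against DMSO baseline.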
# [8] = ATG_EGR_CIS: Attagene CIS-FACTORIAL HepG2 Assay for human Early Growth Response 1 (EGR1) (AID 2282938); conditions: HepG2 Attagene CIS-FACTORIAL EGR reporter mRNA; actives raise or lower the signal
# Procedure, shortened: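 HepG2 cells transiently transfected with cis-element-driven multiplexed reporter units, dosed for 24 h. EGR1-element reporter mRNA quantified by RT-PCR, 6-FAM labelling, HpaI digestion and capillary electrophoresis; bidirectional fit versus DMSO.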
# [9] = ATG_Ets_CIS: Attagene CIS-FACTORIAL HepG2 Assay for human Erythroblast Transformation Specific (ETS) (AID 2282941); conditions: HepG2 ETS cis-reporter transcription, actives raise or lower the signal
# Procedure, shortened: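 Multiplexed reporter transcript profiling: HepG2, 24 h treatment, total RNA to cDNA, PCR, 6-FAM labelling, HpaI cut, capillary electrophoresis. Gain- or loss-of-signal fitted against DMSO.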
# [10] = ATG_FoxO_CIS: Attagene CIS-FACTORIAL HepG2 Assay for human Forkhead box O (FoxO) (AID 2282943); conditions: HepG2 Attagene cis-reporter, FoxO element, mRNA; actives raise or lower the signal
# Procedure, shortened: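 24 h chemical exposure, HepG2 with transient cis-MRTU transfection. RNA extraction, oligo(dT) RT, reporter-specific PCR, primer-extension labelling, HpaI digestion, CE fragment analysis; bidirectional fit, DMSO baseline.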
# [11] = ATG_GATA_CIS: Attagene CIS-FACTORIAL HepG2 Assay for human GATA Binding Protein (AID 2282944); conditions: HepG2 GATA cis-element reporter, Attagene multiplex mRNA; actives raise or lower the signal
# Procedure, shortened: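 Endogenous transcription factor activity was captured through cis-promoter-driven reporters in transfected HepG2 cells. After 24 h exposure, reporter transcripts were quantified by RT-PCR with fluorescent capillary electrophoresis, and responses fitted both directions against DMSO.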
# [12] = ATG_ISRE_CIS: Attagene CIS-FACTORIAL HepG2 Assay for human Interferon Regulatory Factor 1 (IRF1) binding to an Interferon-Stimulated Response Element (ISRE) (AID 2282948); conditions: HepG2 ISRE cis-reporter (Attagene), mRNA transcription readout; actives raise or lower the signal
# Procedure, shortened: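 Signal reflects induction or loss of ISRE-linked reporter mRNA in transiently transfected HepG2 cells after a 24 h treatment, detected by fluorescent RT-PCR fragments on capillary electrophoresis and normalised to DMSO.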
# [13] = ATG_M_06_CIS: Attagene CIS-FACTORIAL HepG2 Assay for M06 Transcription Factor (Internal Marker) (AID 2282950); conditions: HepG2 Attagene CIS-FACTORIAL M06 internal marker reporter; actives raise or lower the signal
# Procedure, shortened: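 Steps: transfect HepG2 with multiplexed cis-element reporter constructs; dose chemical 24 h; extract RNA with DNase treatment; reverse-transcribe, PCR-amplify, 6-FAM label, HpaI digest; separate fragments by capillary electrophoresis. Activity fitted both directions versus DMSO.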
# [14] = ATG_MRE_CIS: Attagene CIS-FACTORIAL HepG2 Assay for human Metal Responsive Element (MRE) (AID 2282954); conditions: HepG2 MRE cis-reporter transcription, Attagene multiplex; actives raise or lower the signal
# Procedure, shortened: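 Cells were transfected with cis-promoter reporter transcription units, then dosed for 24 h. RNA was reverse-transcribed, amplified, fluorescently labelled and resolved by capillary electrophoresis, and activity was fitted in both directions relative to DMSO.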
# [15] = biological target: Paired box protein Pax-6 (Homo sapiens) (UniProt P26367); test: ATG_Pax6_CIS: Attagene CIS-FACTORIAL HepG2 Assay for human Paired Box 6 (PAX6) (AID 2282956); conditions: HepG2 CIS-FACTORIAL PAX6 reporter transcription, RNA readout; actives raise or lower the signal
# Procedure, shortened: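 Values derive from bidirectional curve fitting of reporter mRNA signal relative to DMSO. HepG2 cells bearing transfected cis-regulated MRTUs were exposed for 24 h; transcripts were read by RT-PCR and capillary electrophoresis.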
# [16] = biological target: Transcription factor Sp1 (Homo sapiens) (UniProt P08047); test: ATG_Sp1_CIS: Attagene CIS-FACTORIAL HepG2 Assay for human Specificity Protein 1 (Sp1) (AID 2282961); conditions: HepG2 Sp1 cis-reporter transcription, actives raise or lower the signal
# Procedure, shortened: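 HepG2 cells transiently transfected with multiplexed cis-regulated reporter constructs, chemical exposure 24 h. Reporter mRNA quantified by RT-PCR with capillary electrophoresis; bidirectional fit relative to DMSO.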
# [17] = ATG_SREBP_CIS: Attagene CIS-FACTORIAL HepG2 Assay for human Sterol Regulatory Element Binding (SREBP) (AID 2282962); conditions: HepG2 Attagene cis-factorial SREBP reporter, mRNA; actives raise or lower the signal
# Procedure, shortened: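 Values derive from bidirectional curve fitting with DMSO as baseline. The underlying measurement is reporter mRNA from cis-element-regulated units in transiently transfected HepG2, quantified by RT-PCR and capillary electrophoresis after 24 h exposure.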
# [18] = biological target: Signal transducer and activator of transcription 3 (Homo sapiens) (UniProt P40763); test: ATG_STAT3_CIS: Attagene CIS-FACTORIAL HepG2 Assay for human Signal Transducer and Activator of Transcription 3 (STAT3) (AID 2282963); conditions: HepG2, Attagene cis-factorial STAT3 reporter transcription; actives raise or lower the signal
# Procedure, shortened: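 HepG2, MRTU-transfected, 24 h dosing. RNA → RT → PCR → FAM label → HpaI → CE. Bidirectional fit vs DMSO.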
# [19] = ATG_TAL_CIS: Attagene CIS-FACTORIAL HepG2 Assay for human TAL Basal Promoter (AID 2282966); conditions: HepG2 Attagene cis-factorial TAL promoter reporter; actives raise or lower the signal;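 note: background control endpoint measuring basal TAL promoter reporter mRNA not a specific factor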
# Procedure, shortened: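 Basal-promoter background-control endpoint from a multiplexed HepG2 reporter panel. Cells were exposed 24 h, then reporter mRNA was read by RT-PCR/CE fluorescence and fitted in both directions relative to DMSO.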
# [20] = biological target: X-box-binding protein 1 (Homo sapiens) (UniProt P17861); test: ATG_Xbp1_CIS: Attagene CIS-FACTORIAL HepG2 Assay for human X-box Binding Protein 1 (XBP1) (AID 2282972); conditions: HepG2 XBP1 cis-element reporter, Attagene multiplex; actives raise or lower the signal
# Procedure, shortened: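 Human hepatoma HepG2, cis-element reporter system, 24 h treatment; mRNA quantified by RT-PCR/CE fluorescence; fit relative to DMSO.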
# Sequence of X-box-binding protein 1 (Homo sapiens) (P17861 whole entry, looked up): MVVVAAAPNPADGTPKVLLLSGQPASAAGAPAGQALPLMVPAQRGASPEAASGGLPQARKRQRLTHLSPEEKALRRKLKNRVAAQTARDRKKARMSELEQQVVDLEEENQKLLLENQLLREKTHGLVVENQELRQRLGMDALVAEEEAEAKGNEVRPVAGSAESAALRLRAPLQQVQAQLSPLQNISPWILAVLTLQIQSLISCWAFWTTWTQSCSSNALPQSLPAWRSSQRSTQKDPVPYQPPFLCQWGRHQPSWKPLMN
# Sequence of Signal transducer and activator of transcription 3 (Homo sapiens) (P40763 whole entry, looked up): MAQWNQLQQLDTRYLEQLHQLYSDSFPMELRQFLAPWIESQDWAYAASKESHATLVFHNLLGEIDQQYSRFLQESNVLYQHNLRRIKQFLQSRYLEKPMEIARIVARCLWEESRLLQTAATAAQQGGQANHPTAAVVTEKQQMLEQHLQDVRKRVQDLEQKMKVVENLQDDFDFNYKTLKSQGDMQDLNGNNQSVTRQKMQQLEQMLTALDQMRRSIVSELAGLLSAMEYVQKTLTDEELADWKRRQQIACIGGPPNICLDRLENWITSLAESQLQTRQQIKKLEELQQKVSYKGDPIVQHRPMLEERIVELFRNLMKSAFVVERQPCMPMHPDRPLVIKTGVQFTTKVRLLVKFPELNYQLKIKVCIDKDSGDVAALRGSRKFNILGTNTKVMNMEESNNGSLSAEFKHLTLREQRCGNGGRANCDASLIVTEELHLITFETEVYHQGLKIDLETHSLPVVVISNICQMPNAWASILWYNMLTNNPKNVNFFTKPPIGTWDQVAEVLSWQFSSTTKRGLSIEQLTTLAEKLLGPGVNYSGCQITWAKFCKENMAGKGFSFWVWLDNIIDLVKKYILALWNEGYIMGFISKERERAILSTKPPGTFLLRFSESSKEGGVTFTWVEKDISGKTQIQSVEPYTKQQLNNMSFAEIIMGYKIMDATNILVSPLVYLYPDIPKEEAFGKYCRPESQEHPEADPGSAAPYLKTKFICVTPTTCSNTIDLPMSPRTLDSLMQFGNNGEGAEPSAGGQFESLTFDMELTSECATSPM
# Sequence of CCAAT/enhancer-binding protein beta (Homo sapiens) (P17676 whole entry, looked up, the tested form may be a part): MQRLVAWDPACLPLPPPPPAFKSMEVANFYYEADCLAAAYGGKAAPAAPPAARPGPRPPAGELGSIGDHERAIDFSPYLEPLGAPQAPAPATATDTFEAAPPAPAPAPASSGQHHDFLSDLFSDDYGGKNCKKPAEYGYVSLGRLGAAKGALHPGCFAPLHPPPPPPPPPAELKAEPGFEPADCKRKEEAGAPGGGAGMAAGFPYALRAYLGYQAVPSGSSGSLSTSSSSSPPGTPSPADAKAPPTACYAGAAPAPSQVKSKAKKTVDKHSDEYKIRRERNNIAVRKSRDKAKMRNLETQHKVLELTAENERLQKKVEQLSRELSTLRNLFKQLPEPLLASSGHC
# Sequence of Paired box protein Pax-6 (Homo sapiens) (P26367 whole entry, looked up): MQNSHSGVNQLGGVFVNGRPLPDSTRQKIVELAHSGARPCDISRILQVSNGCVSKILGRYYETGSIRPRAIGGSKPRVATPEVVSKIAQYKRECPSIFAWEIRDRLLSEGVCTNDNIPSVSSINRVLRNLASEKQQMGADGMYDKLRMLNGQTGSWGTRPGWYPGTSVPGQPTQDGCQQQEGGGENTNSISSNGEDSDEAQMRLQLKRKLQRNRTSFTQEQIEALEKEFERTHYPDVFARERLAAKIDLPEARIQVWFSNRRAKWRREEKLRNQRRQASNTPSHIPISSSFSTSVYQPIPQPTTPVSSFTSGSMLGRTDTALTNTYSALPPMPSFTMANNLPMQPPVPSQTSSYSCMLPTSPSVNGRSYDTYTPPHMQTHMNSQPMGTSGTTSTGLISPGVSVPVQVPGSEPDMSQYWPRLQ
# Sequence of Transcription factor Sp1 (Homo sapiens) (P08047 whole entry, looked up): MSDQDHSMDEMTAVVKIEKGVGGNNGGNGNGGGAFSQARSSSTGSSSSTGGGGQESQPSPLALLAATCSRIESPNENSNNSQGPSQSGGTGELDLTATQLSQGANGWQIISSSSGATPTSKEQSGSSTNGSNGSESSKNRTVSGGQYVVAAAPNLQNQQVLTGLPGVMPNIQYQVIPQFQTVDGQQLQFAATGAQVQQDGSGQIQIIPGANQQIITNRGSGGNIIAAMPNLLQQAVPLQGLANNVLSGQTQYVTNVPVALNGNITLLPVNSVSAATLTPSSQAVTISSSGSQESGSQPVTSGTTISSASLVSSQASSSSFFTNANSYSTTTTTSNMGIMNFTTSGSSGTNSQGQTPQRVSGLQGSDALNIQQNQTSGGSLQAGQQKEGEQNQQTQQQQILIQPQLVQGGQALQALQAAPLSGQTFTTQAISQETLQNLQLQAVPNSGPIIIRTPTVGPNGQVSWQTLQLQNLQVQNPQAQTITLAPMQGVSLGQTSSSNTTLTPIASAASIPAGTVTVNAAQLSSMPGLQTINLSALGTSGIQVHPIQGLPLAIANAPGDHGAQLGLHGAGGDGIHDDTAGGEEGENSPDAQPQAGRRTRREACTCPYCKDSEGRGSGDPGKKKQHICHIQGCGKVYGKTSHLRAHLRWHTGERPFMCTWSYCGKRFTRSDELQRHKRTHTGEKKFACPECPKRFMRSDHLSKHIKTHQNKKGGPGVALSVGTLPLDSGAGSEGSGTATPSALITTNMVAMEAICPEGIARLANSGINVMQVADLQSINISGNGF
smiles,measurement,setting,value
CCCC[N+]1(C)CCCC1,outcome,[1],inactive
same,outcome,[2],inactive
same,outcome,[3],inactive
same,outcome,[4],inactive
same,outcome,[5],inactive
same,outcome,[6],inactive
same,outcome,[7],inactive
same,outcome,[8],inactive
same,outcome,[9],inactive
same,outcome,[10],inactive
same,outcome,[11],inactive
same,outcome,[12],inactive
same,outcome,[13],inactive
same,outcome,[14],inactive
same,outcome,[15],inactive
same,outcome,[16],inactive
same,outcome,[17],inactive
same,outcome,[18],inactive
same,outcome,[19],inactive
same,outcome,[20],inactive
Oc1ccc(Cl)cc1C1CCCC1,outcome,[1],inactive
same,outcome,[2],inactive
same,outcome,[3],inactive
same,outcome,[4],inactive
same,AC50,[5],56.6 µM (active)
same,outcome,[6],inactive
same,outcome,[7],inactive
same,AC50,[8],54.7 µM (active)
same,AC50,[9],52 µM (active)
same,AC50,[10],61.3 µM (active)
same,AC50,[11],33.4 µM (active)
same,AC50,[12],57.3 µM (active)
same,outcome,[13],inactive
same,AC50,[14],53 µM (active)
same,AC50,[15],62.4 µM (active)
same,AC50,[16],33.4 µM (active)
same,AC50,[17],25.6 µM (active)
same,outcome,[18],inactive
same,AC50,[19],54.9 µM (active)
same,AC50,[20],43.1 µM (active)
CCCCCC[C@@H](O)C/C=C\CCCCCCCC(=O)O,AC50,[1],77 µM (active)
same,outcome,[2],inactive
same,AC50,[3],71.8 µM (active)
same,outcome,[4],inactive
same,AC50,[5],139 µM (active)
same,AC50,[6],170 µM (active)
same,outcome,[7],inactive
same,outcome,[8],inactive
same,outcome,[9],inactive
same,AC50,[10],156 µM (active)
same,AC50,[11],165 µM (active)
same,outcome,[12],inactive
same,outcome,[13],inactive
same,AC50,[14],139 µM (active)
same,outcome,[15],inactive
same,outcome,[16],inactive
same,outcome,[17],inactive
same,AC50,[18],160 µM (active)
same,outcome,[19],inactive
same,outcome,[20],inactive
O=C(C(=O)c1ccccc1)c1ccccc1,outcome,[1],inactive
same,outcome,[2],inactive
same,outcome,[3],inactive
same,outcome,[4],inactive
same,outcome,[5],inactive
same,outcome,[6],inactive
same,outcome,[7],inactive
same,outcome,[8],inactive
same,outcome,[9],inactive
same,outcome,[10],inactive
same,outcome,[11],inactive
same,outcome,[12],inactive
same,outcome,[13],inactive
same,outcome,[14],inactive
same,outcome,[15],inactive
same,outcome,[16],inactive
same,outcome,[17],inactive
same,outcome,[18],inactive
same,outcome,[19],inactive
same,outcome,[20],inactive
CC(=O)OC(C)(C)Cc1ccccc1,outcome,[1],inactive
same,outcome,[2],inactive
same,outcome,[3],inactive
same,outcome,[4],inactive
same,outcome,[5],inactive
same,outcome,[6],inactive
same,outcome,[7],inactive
same,outcome,[8],inactive
same,outcome,[9],inactive
same,outcome,[10],inactive
same,outcome,[11],inactive
same,outcome,[12],inactive
same,outcome,[13],inactive
same,outcome,[14],inactive
same,outcome,[15],inactive
same,outcome,[16],inactive
same,outcome,[17],inactive
same,outcome,[18],inactive
same,outcome,[19],inactive
same,outcome,[20],inactive
C=C1CC[C@H]2C[C@@H]1C2(C)C,outcome,[1],inactive
same,outcome,[2],inactive
same,outcome,[3],inactive
same,outcome,[4],inactive
same,AC50,[5],26.1 µM (active)
same,outcome,[6],inactive
same,outcome,[7],inactive
same,outcome,[8],inactive
same,outcome,[9],inactive
same,outcome,[10],inactive
same,outcome,[11],inactive
same,outcome,[12],inactive
same,outcome,[13],inactive
same,outcome,[14],inactive
same,outcome,[15],inactive
same,outcome,[16],inactive
same,outcome,[17],inactive
same,outcome,[18],inactive
same,outcome,[19],inactive
same,outcome,[20],inactive
O=[N+]([O-])c1ccc2nc[nH]c2c1,outcome,[1],inactive
same,outcome,[2],inactive
same,outcome,[3],inactive
same,outcome,[4],inactive
same,outcome,[5],inactive
same,outcome,[6],inactive
same,outcome,[7],inactive
same,outcome,[8],inactive
same,outcome,[9],inactive
same,outcome,[10],inactive
same,outcome,[11],inactive
same,outcome,[12],inactive
same,outcome,[13],inactive
same,outcome,[14],inactive
same,outcome,[15],inactive
same,outcome,[16],inactive
same,outcome,[17],inactive
same,outcome,[18],inactive
same,outcome,[19],inactive
same,outcome,[20],inactive
